Assay outcomes (PubChem)
Most compounds without a hit are left out; they make up all but 1.5% or so of the library.
CCHFV vOTU inh: CCHFV vOTU protease inhibitors, primary screen, biochemical, Pep-AMC substrate, fluorescence; Crimean-Congo hemorrhagic fever virus L polyprotein viral ovarian tumor (vOTU) protease …; inhibition, % at 11.5 µM; hit rate 0.55% among 370,000; AID 651958, 2012; in the data active means inhibition above about 30%; further: 0% = vehicle wells with enzyme and 100% = no enzyme wells
VHR inh abs: VHR1 phosphatase inhibitors, primary screen, biochemical, absorbance, uHTS; inhibition, % at 13.3 µM; Dual specificity protein phosphatase 3 (Homo sapiens), P51452; hit rate 0.52% among 290,000; recombinant VHR phosphatase, pNPP absorbance; in the data active means inhibition above about 50%
Target sequence (P51452 whole entry, looked up): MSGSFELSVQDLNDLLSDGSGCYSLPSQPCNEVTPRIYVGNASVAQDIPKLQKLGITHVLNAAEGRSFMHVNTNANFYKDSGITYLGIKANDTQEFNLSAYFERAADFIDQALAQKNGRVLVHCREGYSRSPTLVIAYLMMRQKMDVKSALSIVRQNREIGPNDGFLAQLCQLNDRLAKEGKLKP
3CLpro inhibitor: SARS-CoV 3CLpro protease inhibitors, primary screen, biochemical, quenched FRET. recombinant SARS-CoV 3CLpro, quenched FRET peptide cleavage. hit rate 0.14% among 290,000. inhibition, % at 6 µM; in the data active means inhibition above about 12%
RecA intein inh: Mtb RecA intein splicing inhibitors, primary screen, biochemical, fluorescence, HTS; Protein RecA (Mycobacterium tuberculosis (strain ATCC 25618 / H37Rv)), P9WHJ3; inhibition, % (concentration not given with the values); AID 2221, 2009; hit rate 0.75% among 290,000; cell-free RecA intein splicing; in the data active means inhibition above about 30%;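 further: 0% = vehicle wells and 100% = reference inhibitor control wells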
Starred values were filed as active, the others as inactive; i = inactive; . = no result given.

SMILES | CCHFV vOTU inh | VHR inh abs | 3CLpro inhibitor | RecA intein inh
O=C(c1c[nH]c(C(=O)C(Cl)(Cl)Cl)c1)c1ccc(F)cc1F | -13.2 | . | 2.5 | 33.8*
CCN(C(=O)CSc1nnc(C)n1-c1cccc(C)c1)C1CCS(=O)(=O)C1 (stereo not given) | 5.4 | . | . | .
Cc1cccc2cc(C(c3nnnn3CC3CCCO3)N3CCc4ccccc4C3)c(=O)[nH]c12 (stereo not given) | . | 21.8 | 0.6 | .
CCS(=O)(=O)c1nc(S(=O)(=O)c2ccc(Cl)cc2)c(N2CCC(C(N)=O)CC2)s1 | 10.5 | 55.5* | 4.4 | -0.9
CN(C(=O)c1ccc(S(=O)(=O)c2cccc(Cl)c2)c([N+](=O)[O-])c1)C1CCCCC1 | -5.3 | 29.9 | 5.5 | 35.4*
CC(=O)N/N=C/c1c(C)[nH]n(-c2ccccc2)c1=O | 26.4 | -16.0 | -2.7 | .
CC1(C)CC(CCNC(=O)CCl)(c2ccccc2)CCO1 (stereo not given) | 9.6 | -3.2 | 7.1 | 32.1*
COc1ccc(C2(CNS(=O)(=O)c3ccccc3)CCOCC2)cc1 | 2.3 | 9.3 | 0.5 | 1.5
Cc1ccc(C(=O)NCCCNC(=O)c2ccco2)cn1 | 2.7 | 56.5* | 1.2 | -2.3
CC1=NN(c2ccccc2)C(=O)/C1=C/c1c(O)[nH]c(=S)[nH]c1=O | 8.5 | 17.2 | -5.0 | 20.2
Cc1ccc(NC(=O)C2CCCN(S(=O)(=O)c3ccc4c(c3)oc(=O)n4C)C2)nc1 (stereo not given) | 29.9* | 27.8 | -4.7 | -1.5
O=C(O)/C=C\C(=O)Nc1ccc(Oc2ccc(Br)cc2)cc1 | -13.8 | 26.9 | 4.6 | 32.3*
COc1ccc2c(c1)Cc1sc(NC(C)=O)nc1-2 | 81.0* | -2.0 | -11.6 | 5.3
COc1ccc(OS(=O)(=O)c2c(C)noc2C)cc1 | -6.5 | 20.1 | -1.1 | -0.6
Cc1cc([N+](=O)[O-])c2[nH]c(C(=O)N/N=C/c3ccccc3C(=O)O)c(-c3ccccc3)c2c1 | -13.3 | 90.3* | -1.9 | 6.5
CN(CCc1ccccc1)C(=O)c1ccc2c(c1)ncn2C1CCCCC1 | -6.6 | . | . | .
O=C(Cn1c(SCC(=O)N2CCCc3ccccc32)nc2ccccc21)N1CCCC1 | . | 52.9* | -6.5 | 0.5
COCc1[nH]nc2c1C(c1cc(OC)c(O)c(OC)c1)C(C#N)=C(N)O2 (stereo not given) | -0.9 | 0.8 | 3.7 | -4.1
CSCc1ccc(C(=O)OCC(=O)NC2CCCC2)o1 | -7.3 | . | . | .
CC(=O)N/C(=C\c1ccccc1)C(=O)OCC(=O)NC1CCCC1 | -3.8 | 58.3* | 3.5 | 0.4
O=C(NCC1CCCO1)C1CCCN(S(=O)(=O)c2ccc(F)cc2)C1 (stereo not given) | 18.3 | 25.7 | 8.1 | -8.1
CC1(C)CC(CCNS(=O)(=O)c2ccccc2)(c2ccccc2)CCO1 (stereo not given) | -13.8 | -13.8 | -3.3 | 2.5
CCCC(C(=O)NC(C)(C)CC)N(Cc1ccco1)C(=O)CNS(=O)(=O)c1ccccc1 (stereo not given) | 1.0 | 57.6* | -2.4 | 5.4
COCCNC(=O)CSc1nc(-c2ccc(OC)c(OC)c2)cc(C(F)(F)F)n1 | 1.2 | -13.2 | 0.1 | -2.2
O=S(=O)(c1ccc(Cl)cc1)c1snnc1-c1ccccc1 | 5.3 | 7.6 | 2.0 | 81.5*
SMILES | CCHFV vOTU inh | VHR inh abs | 3CLpro inhibitor | RecA intein inh
COCc1[nH]nc2c1C(c1cccc(OC)c1)C(C#N)=C(N)O2 (stereo not given) | -4.2 | -2.5 | -3.6 | 57.3*
O=c1[nH]c(C2CCCN(S(=O)(=O)c3ccc(F)cc3)C2)nc2c1nnn2Cc1ccccc1 (stereo not given) | -5.2 | 15.9 | -3.5 | 0.9
CCOC(=O)C1(C)CCCN(C(=O)C(c2ccccc2)c2ccccc2)C1 (stereo not given) | 13.3 | . | . | .
Cc1[nH]nc2c1C(c1ccc(-c3ccccc3C#N)o1)C(C#N)=C(N)O2 (stereo not given) | . | 4.2 | 5.1 | 64.7*
C/C(CC(=O)Nc1ccccn1)=N\NC(=O)c1ccc(C)cc1 | -15.0 | -8.8 | -0.7 | 46.9*
CCN(CC)C(=O)Cn1cc(S(=O)(=O)CC(=O)Nc2ccccc2C)c2ccccc21 | 7.8 | 1.2 | 0.3 | -0.2
Cc1ccc(S[C@@H](CCN2CC[C@H](C)CCC2=O)c2ccccc2)cc1 | 7.8 | 8.9 | 0.5 | 30.3*
CN(CCCC1CCCC1)C(=O)c1cc(COc2c(F)cccc2F)on1 | 2.9 | 1.8 | 5.8 | 13.3
